Here are results for 92 molecules from PubChem BioAssay AID588726 (The Scripps Research Institute Molecular Screening Center, 2011).

Structures are written as SMILES. Out of some 360,000 compounds screened, about 8,200 (2.3%) were called active. Cut-off read from the data, not from the text of the source: active = inhibition above about 27%; inactive = the rest. Shown is part of a subset that was picked to be rich in actives.

For this assay, the target named is Fructose-bisphosphate aldolase (Mycobacterium tuberculosis (strain ATCC 25618 / H37Rv)) (UniProt P9WQA3). The assay is described as follows: M. tuberculosis aldolase activity blockers – biochemical, fluorescence, strain H37Rv, primary screen (AID 588726).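 Note: 0% = vehicle and 100% = reference inhibitor.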 Conditions: purified M. tuberculosis FBA, fluorescence read-out, at 1 µM, hits give high values.
Fructose-bisphosphate aldolase (Mycobacterium tuberculosis (strain ATCC 25618 / H37Rv)), sequence (P9WQA3 whole entry, looked up): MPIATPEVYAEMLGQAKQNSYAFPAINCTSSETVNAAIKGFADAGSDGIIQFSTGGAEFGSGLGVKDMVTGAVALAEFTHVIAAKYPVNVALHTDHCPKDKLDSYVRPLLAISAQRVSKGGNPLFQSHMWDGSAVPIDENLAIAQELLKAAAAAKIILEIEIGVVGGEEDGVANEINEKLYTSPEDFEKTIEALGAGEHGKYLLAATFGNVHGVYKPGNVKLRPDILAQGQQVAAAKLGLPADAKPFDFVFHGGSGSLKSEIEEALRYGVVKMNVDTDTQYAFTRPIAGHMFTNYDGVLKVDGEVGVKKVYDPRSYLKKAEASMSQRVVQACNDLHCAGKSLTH
Broadly, the inhibition is the drop in the measured response relative to a control, in per cent. Regarding `O=C(CN(C(=O)c1csnn1)c1cccc(Cl)c1)NC1CCCC1`, the inhibition was 2.14% (inactive).
For `COc1cc(C2OC(c3cc(OC)c(OC)c(OC)c3)C(C)C2C)cc(OC)c1OC` (configuration not stated), the inhibition is -1.3% (inactive).
The result for `COCCCn1c(SCC(=O)NC2CCCC2)nnc1-c1ccccc1` reads -5.58% (inactive); that for `CCCCN1CC(COc2ccccc2)Oc2cccc(F)c2S1(=O)=O` (configuration not stated), -2.92% (inactive).
The result for `O=C(NCc1cccc(Cl)c1)C1CCN(c2nnc(N3CCCC3=O)s2)CC1` reads -1.53% (inactive).
The result for `Cc1ccc(C2=Nc3c(ccc4ccccc34)C(c3ccncc3)=NN2)cc1` reads 1.27% (inactive); that for `COc1ccc(-c2cc(C(=O)n3cnc4ccccc43)c3ccccc3n2)cc1`, 113% (active).
For `CN(CC(=O)Nc1ccc(F)cc1)CC(=O)N1CCCCC1`, the inhibition is -1.7% (inactive).
For the molecule `CCC(C)(C)NC(=O)CN(C(=O)CCC(=O)Nc1cc(C)ccn1)c1ccc2c(c1)OCCO2`, the inhibition is -0.12% (inactive).
`COc1ccc(-c2cc3ccc(OCc4nn[nH]n4)cc3oc2=O)cc1`: the inhibition is 734% [above what the read-out allows, likely interference] (active).
For the molecule `N#Cc1nc(-c2ccc(OCc3ccccc3)cc2)oc1NCCCN1CCOCC1`, the inhibition is 92.7% (active).
The result for `CC(C)(C)OC(=O)Nc1ccc([C@@H](NC(=O)OC(C)(C)C)C(=O)OC(C)(C)C)cc1` reads -1.85% (inactive).
To `CC(C)c1cc(C(=O)N(C)C2CCCN(Cc3ccccc3F)C2)n(C)n1` (configuration not stated) belongs 2.62% (inactive); to `CC(=O)NC(CC(=O)Nc1nccs1)c1ccccc1` (configuration not stated), 6.36% (inactive).
The result for `O=C1OCC2=C1C(c1ccccc1)CC(=O)N2c1cccc(F)c1` (configuration not stated) reads -3.03% (inactive); that for `CCOC(=O)N1CCN(C(=O)CSc2nc(C)nc3c2c(=O)n(C)c(=O)n3C)CC1`, 4.39% (inactive).
As for `Cc1coc2c1c(C)cc1oc(=O)c(CC(=O)NCC(=O)N[C@H](C(=O)O)C(C)C)c(C)c12`, the inhibition is 105% (active).
To `Cc1cccc(NC(=O)Cc2ccc(Br)cc2)n1` belongs -1.42% (inactive); to `CC(C)(C)NC(=O)NC(=O)COC(=O)C1(C)CC1(Cl)Cl` (configuration not stated), 0.89% (inactive).
To `NS(=O)(=O)c1cc2c(cc1Cl)NC(C(Cl)Cl)NS2(=O)=O` (configuration not stated) belongs 2.88% (inactive); to `Cc1nc2nc(COc3ccccc3)[nH]n2c(=O)c1Cc1ccccc1`, 1.84% (inactive).
To `COc1ccc2c(C)cc(SCC(=O)NCC3CCCO3)nc2c1` (configuration not stated) belongs 4.79% (inactive); to `O=C(Cc1cccs1)NCc1cccc(C(F)(F)F)c1`, 2.86% (inactive); to `CC(=O)c1sc2nc(SCC(=O)N3CCCCC3)[nH]c(=O)c2c1C`, 30.5% (active).
In the case of `CC(C)OC(=O)c1ccc(COc2ccc3ccc(=O)oc3c2)o1`, the inhibition was 17.9% (inactive).
To `COc1cccc(NC(=O)CN(C)C(=O)/C=C/c2cc(OC)ccc2OC)c1` belongs 57.2% (active); to `CC1(C)C(=O)CCC2(C)C1=CCC1C2C(=O)CC2(C)C1CCC2(O)C(=O)CO` (configuration not stated), 1.52% (inactive); to `CC1(C(=O)NCc2ccc(F)c(F)c2)Cc2c(-c3ccc4c(c3)OCO4)ccnc2O1` (configuration not stated), 44.6% (active).
As to `NC(=O)CSc1nnc(-c2cccc(S(=O)(=O)N3CCOCC3)c2)o1`, the inhibition is -1.59% (inactive).
As to `CCCOc1ccc2c3c(c(=O)oc2c1OCCC)CCC3`, the inhibition was 16% (inactive).
As for `COc1ccc2cc(C(=O)C3CCCN(C(=O)c4sc(C)nc4C)C3)ccc2c1` (configuration not stated), the inhibition was 162% (active).
As for `CCCCSc1nnc(-c2ccc(C)cc2)o1`, the inhibition is 3.13% (inactive).
The result for `CN1C(=O)c2ccc(NC(=O)C3CCCCC3)cc2C1=O` reads 33.2% (active).
To `CCOC1CS(=O)(=O)CC1OCC` (configuration not stated) belongs -0.21% (inactive); to `O=C(NCC(=O)N1CCN(c2ccccc2O)CC1)c1ccc2ccccc2c1`, 1.15% (inactive).
The result for `O=c1oc2c(CN3CCCCC3)c(O)ccc2c2c1CCCCC2` reads 502% [above what the read-out allows, likely interference] (active); that for `Cc1ccc(-c2ccnc3nc(Sc4ncc(C(F)(F)F)cc4Cl)nn23)cc1`, 25.2% (inactive); that for `Clc1cccc(Cc2c(-c3cccc(Cl)c3)nc3ccc(Cl)cn23)c1`, 6.59% (inactive).
For the molecule `CCCn1c(=O)c(-c2ccccc2)c(O)c2ccccc21`, the inhibition was 35.6% (active).
The result for `CCn1c(SCC(=O)Nc2nc(C)cs2)nnc1C(C)NC(=O)c1ccccc1` (configuration not stated) reads 0.82% (inactive); that for `CC(C)C(NC(=O)OCc1ccccc1)C(=O)OCC(=O)N1C(C)CCCC1C` (configuration not stated), 2.57% (inactive); that for `CC1CCN(C(=O)Cn2nnnc2CN2CCOCC2)CC1`, -0.01% (inactive).
For `Cc1cccc(NC(=O)c2cc(S(=O)(=O)N3CCC4(CC3)OCCO4)ccc2F)c1`, the inhibition was -0.22% (inactive).
To `O=C(CN1CCN(S(=O)(=O)c2ccc(F)cc2)CC1)NC1CC1` belongs 0.31% (inactive).
With `CC1=CC2=NC(=O)CC(C)(C(=O)N(CC(=O)NC(C)(C)C)Cc3ccccc3)N2C=C1` (configuration not stated), the inhibition is 39.1% (active).
To `COc1cc2c(cc1OC)C(C)N(S(=O)(=O)c1cnc(Cl)c(Cl)c1)CC2` (configuration not stated) belongs -4.46% (inactive); to `O=C(N/N=C/c1cccc2cccnc12)[C@H]1C[C@@H]1c1ccccc1`, -0.16% (inactive); to `C/C=C(/C)C(=O)OC1Cc2c(ccc3ccc(=O)oc23)OC1(C)C` (configuration not stated), 26.4% (inactive).
The result for `CC1CCCCC1NC(=O)CN1CCC(O)(c2ccc3c(c2)OCO3)CC1` (configuration not stated) reads -4.2% (inactive); that for `Cc1ccc2c(C)c(C(=O)N3CCC(N4CCC(C(=O)NC5CC5)CC4)CC3)oc2c1`, 1.31% (inactive).
In the case of `Cc1c(OC(C)C(=O)NCC2CCC(C(=O)O)CC2)ccc2c1oc(=O)c1ccccc12` (configuration not stated), the inhibition is 11.2% (inactive).
The result for `C=CCn1c(N)c(S(=O)(=O)c2cccs2)c2nc3ccccc3nc21` reads 163% (active).
To `COCCNC(=O)/C(C#N)=C/c1nc(N(C)C)n(-c2ccc(F)cc2)c1Cl` belongs 0.71% (inactive); to `O=C(O)/C=C/c1cn(-c2ccccc2)nc1-c1cccs1`, 57.3% (active).
To `Cc1ccc(NS(=O)(=O)c2c(C)[nH]c(C)c2C(=O)N2CCCCC2)c(C)c1` belongs 1.03% (inactive); to `CSCC[C@H](NC(=O)N1CCn2c1nc1ccccc12)C(=O)NC1CCCCC1`, -1.03% (inactive); to `COc1cccc(Cn2cnc3c([N+](=O)[O-])c(C)c(C)cc32)c1`, -3.25% (inactive).
Consider `CC(=O)Oc1c(C(=O)c2nnc(C)o2)c(=O)n(Cc2ccccc2)c2ccccc12`, for which the inhibition was 8.77% (inactive).
Take `O=C(COc1ccc(Cl)cc1)NCc1nnc(SCC(=O)NCC2CCCO2)o1` (configuration not stated): the inhibition was 5.04% (inactive).
As to `Cc1ccc(Nc2ccccc2N)cc1`, the inhibition was 8.06% (inactive).
The result for `O=C1NC(c2cc3c(cc2Cl)OCO3)Oc2ccccc21` (configuration not stated) reads 0.96% (inactive); that for `COCCCNS(=O)(=O)c1cccc(S(=O)(=O)c2cccc(S(=O)(=O)NCCCOC)c2)c1`, 0.27% (inactive).
To `CCOC(=O)C1CCN(C(=O)Cn2cc(C#N)c3ccccc32)CC1` belongs 1% (inactive); to `CC1=C(C(=O)OC2CCCCC2)C(c2cccnc2)n2ncnc2N1` (configuration not stated), 1.05% (inactive); to `CCN(C(=O)COC(=O)c1ccc(COc2ccc3c(C)cc(=O)oc3c2)cc1)C1CCS(=O)(=O)C1` (configuration not stated), 44.6% (active).
The result for `O=C(O)C(=Cc1ccccc1[N+](=O)[O-])c1ccccc1` reads 3.82% (inactive).
As to `CCOC(=O)CSc1nc(N2CCOCC2)c2c(c1C#N)CC(C(C)C)OC2` (configuration not stated), the inhibition is 0.67% (inactive).
The result for `CN(C)C(=O)N1CCNCC1` reads 2.64% (inactive); that for `O=C(NNC(=O)C1CCN(c2ncccn2)CC1)c1ccccc1`, 1.54% (inactive); that for `COC(=O)N1CN(C(=O)OC)CN(C(=O)OC)C1`, 0.37% (inactive).
To `CN(C)CCCNC(=O)c1ccc2[nH]c3ccccc3c2c1` belongs 34.9% (active); to `COc1ccc(CCNc2ncnc3c2nnn3Cc2ccccc2)cc1`, 0.68% (inactive).
The result for `CCOC(=O)CCCCCC(=O)Nc1ccc2c(c1)CC(=O)N([C@@H](C)CO)C[C@H](C)[C@@H](CN(C)Cc1ccccc1)O2` reads 1.41% (inactive); that for `CCc1ccccc1N1C(=O)C2C3CC(=O)C(c4ccccc43)C2C1=O` (configuration not stated), 1.36% (inactive); that for `O=C(NC1CC1)C(Cc1ccccc1)NS(=O)(=O)c1ccccc1F` (configuration not stated), 2.61% (inactive).
`CC1CCN(C(=O)Cn2cc(C(=O)c3ccco3)c3ccccc32)CC1`: the inhibition is -0.4% (inactive).
On to `NC(=O)C1CCN(C(=O)COc2ccc3c4c(c(=O)oc3c2)CCC4)CC1`, for which the inhibition is 30.9% (active).
To `CCCCNC(=O)c1ccc(-n2c(=S)[nH]c3ccccc3c2=O)cc1` belongs -2.52% (inactive); to `CC(C)C(C)(C#N)NC(=O)CSc1nc2scc(-c3ccccc3)c2c(=O)[nH]1` (configuration not stated), -1.25% (inactive).
The result for `Fc1ccc(/C=N/n2c(COc3ccccc3)n[nH]c2=S)cc1` reads 2.47% (inactive); that for `CCN(CC(=O)NCCc1ccccc1)S(=O)(=O)c1ccc(C)cc1`, -0.83% (inactive).
To `CCOC(=O)N1CCN(CC(=O)Nc2ccc(F)cc2)CC1` belongs -0.85% (inactive); to `Cc1ccccc1NC(=O)CCNS(=O)(=O)c1ccc2[nH]c(=O)oc2c1`, -4.94% (inactive); to `N#Cc1c(-c2ccccc2)c(-c2ccccc2)n[nH]c1=O`, -6.25% (inactive).
In the case of `O=C(CC[C@H]1O[C@@H](n2ccc(=O)[nH]c2=O)[C@H](O)[C@@H]1O)N[C@H](Cc1ccccc1)C(=O)NCc1ccco1`, the inhibition was 1.72% (inactive).
The result for `COc1ccc(Cc2nnnn2CC(=O)O)cc1` reads 0.07% (inactive); that for `COc1ccc(CCNC(=O)Nc2ccc3c(c2)c(=O)n(C)n3C)cc1OC`, 156% (active); that for `OC(c1ccc(Cl)c(F)c1)c1ncc(-c2ccccc2Cl)[nH]1` (configuration not stated), -1.69% (inactive).
The result for `CN(C)c1nc(-c2cccnc2)nc(-c2ccc(Cl)cc2)c1C#N` reads -3.84% (inactive); that for `CCN(CCn1cccn1)Cc1nc(-c2ccc(C(=O)OC)cc2)no1`, 0.65% (inactive); that for `COC(=O)c1cnn2c(C(F)(F)F)cc(-c3ccco3)nc12`, 14% (inactive).
Regarding `CC(=O)NC(Cc1ccc(F)c(F)c1)C(=O)NC1CCN(C(=O)c2ccc(C)cc2)CC1` (configuration not stated), the inhibition was -2.53% (inactive).
